Inconclusive results are not listed. Values without a mark were called inactive. The source made the active and inactive calls. The call rests on the fitted dose curve; in most records, active means well fitted curve in the direction sought with a large enough effect in the repeat runs; inconclusive means weak or mixed curves; inactive means no such curve, though single readings can be large; an effect the other way counts as inactive or inconclusive.
target: Cytochrome P450 1A2 (Homo sapiens) (UniProt P05177); experiment: Cytochrome P450 Family 1 Subfamily A Member 2 (CYP1A2) small molecule antagonists: luciferase reporter qHTS assay (AID 1671199); conditions: P450-Glo CYP1A2 enzyme, luciferin luminescence, 1 h; series mostly up to 53 µM; activity change, negative = inhibition: at the top concentration; further: potency means the concentration at half of the fitted maximal effect
How it was run: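 Steps: enzyme-substrate mix dispensed; test compounds and furafylline control pinned in; 10 min room temperature; NADPH regeneration solution added, 1 h; reaction stopped with luciferin detection reagent; luminescence read after 20 min.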
Further: nearly all actives have a fitted effect of over 50% in size.
On the % scale 0 is the no-effect control and ±100 the full control effect.

Cytochrome P450 1A2 (Homo sapiens), sequence (P05177 whole entry, looked up): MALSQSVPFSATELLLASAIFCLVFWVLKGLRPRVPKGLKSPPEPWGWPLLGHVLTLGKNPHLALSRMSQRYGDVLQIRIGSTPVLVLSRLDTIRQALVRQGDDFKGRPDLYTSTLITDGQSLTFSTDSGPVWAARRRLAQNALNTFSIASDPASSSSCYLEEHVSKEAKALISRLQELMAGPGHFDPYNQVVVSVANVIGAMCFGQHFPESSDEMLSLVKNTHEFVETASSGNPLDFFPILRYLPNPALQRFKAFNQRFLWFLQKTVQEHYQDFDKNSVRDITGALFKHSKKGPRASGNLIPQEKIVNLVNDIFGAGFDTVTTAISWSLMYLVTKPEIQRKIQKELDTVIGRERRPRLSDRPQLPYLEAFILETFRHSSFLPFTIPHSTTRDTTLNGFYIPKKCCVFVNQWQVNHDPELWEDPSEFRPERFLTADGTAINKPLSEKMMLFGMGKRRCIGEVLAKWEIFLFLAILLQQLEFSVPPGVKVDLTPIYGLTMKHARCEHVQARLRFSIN

SMILES | activity change, negative = inhibition | Potency
CC(=O)CCCCn1c(=O)c2c(ncn2C)n(C)c1=O | -11.9% | –
NNc1nnc(NN)c2ccccc12 | – | 36.3 µM (active)
O=C(CCN1CCN(CCO)CC1)N1c2ccccc2Sc2ccc(C(F)(F)F)cc21 | -14.1% | –
CCCN1C[C@H](CSC)C[C@@H]2c3cccc4[nH]cc(c34)C[C@H]21 | -19.3% | –
O=C(OCC(O)CO)c1ccccc1Nc1ccnc2c(C(F)(F)F)cccc12 (centres undefined) | – | 2.88 µM (active)
Cc1cc2cc3c(C)cc(=O)oc3c(C)c2o1 | – | 6.45 µM (active)

target: Voltage-gated inwardly rectifying potassium channel KCNH2 (Homo sapiens) (UniProt Q12809); experiment: Human Ether-a-go-go-Related Gene (hERG) channel small molecule antagonists: fluorescence cell-based qHTS assay (AID 1671200); conditions: hERG-U2OS cells, FluxOR thallium flux fluorescence; series mostly up to 76.8 µM; activity change, negative = inhibition: at the top concentration;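 further: hERG-expressing U2OS cells given a thallium stimulus after FluxOR II dye loading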
How it was run: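 In this thallium-flux screen, overnight-cultured U2OS cells bearing the channel are dye-loaded in darkness for an hour, rested 10 min at room temperature, and then monitored kinetically at 480/540 nm for two minutes post-stimulus.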

Voltage-gated inwardly rectifying potassium channel KCNH2 (Homo sapiens), sequence (Q12809 whole entry, looked up): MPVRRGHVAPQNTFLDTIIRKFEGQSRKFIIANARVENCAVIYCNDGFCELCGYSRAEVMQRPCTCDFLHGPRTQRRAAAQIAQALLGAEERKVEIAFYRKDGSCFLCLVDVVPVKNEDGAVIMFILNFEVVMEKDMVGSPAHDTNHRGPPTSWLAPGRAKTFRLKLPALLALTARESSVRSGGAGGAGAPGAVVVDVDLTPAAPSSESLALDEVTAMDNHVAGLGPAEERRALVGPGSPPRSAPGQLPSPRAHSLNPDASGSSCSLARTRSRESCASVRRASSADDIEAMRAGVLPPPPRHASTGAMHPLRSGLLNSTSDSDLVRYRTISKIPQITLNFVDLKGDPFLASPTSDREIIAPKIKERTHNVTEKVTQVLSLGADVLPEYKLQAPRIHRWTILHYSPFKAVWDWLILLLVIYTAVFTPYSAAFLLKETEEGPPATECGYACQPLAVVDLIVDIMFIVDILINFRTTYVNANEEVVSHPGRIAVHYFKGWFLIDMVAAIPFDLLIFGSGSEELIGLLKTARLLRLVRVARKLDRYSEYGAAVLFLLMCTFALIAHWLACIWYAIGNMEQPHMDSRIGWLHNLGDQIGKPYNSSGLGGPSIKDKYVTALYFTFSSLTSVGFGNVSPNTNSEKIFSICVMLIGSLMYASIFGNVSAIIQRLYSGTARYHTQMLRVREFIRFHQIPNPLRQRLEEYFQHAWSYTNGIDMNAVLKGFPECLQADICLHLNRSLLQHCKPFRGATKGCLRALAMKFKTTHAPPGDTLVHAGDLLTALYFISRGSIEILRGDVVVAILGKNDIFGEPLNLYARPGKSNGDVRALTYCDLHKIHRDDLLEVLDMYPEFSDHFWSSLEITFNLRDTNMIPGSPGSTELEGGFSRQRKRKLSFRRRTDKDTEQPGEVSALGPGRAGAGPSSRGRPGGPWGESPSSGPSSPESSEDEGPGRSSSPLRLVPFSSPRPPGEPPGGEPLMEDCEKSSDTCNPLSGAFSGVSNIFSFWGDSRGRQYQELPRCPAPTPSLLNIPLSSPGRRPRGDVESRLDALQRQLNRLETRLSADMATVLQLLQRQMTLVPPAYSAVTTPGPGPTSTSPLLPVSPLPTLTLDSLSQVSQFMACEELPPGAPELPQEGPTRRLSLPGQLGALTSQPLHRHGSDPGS

SMILES | activity change, negative = inhibition
COc1ccc2nc(SCc3ncc(C)c(OC)c3C)[nH]c2c1 | -3.74% [at 35.3 µM]
COc1ccc2c(c1)C(=O)N(CCc1ccc(S(=O)(=O)NC(=O)NC3CCCCC3)cc1)C(=O)C2(C)C | -1.01% [at 35.3 µM]
O=C(OCC1(COC(=O)c2cccnc2)CCCC(COC(=O)c2cccnc2)(COC(=O)c2cccnc2)C1O)c1cccnc1 | -17.1% [at 35.3 µM]
CCOCCOC(=O)/C=C/c1ccc(OC)cc1 | 2.46% [at 35.3 µM]
CCCCNC1CC(C)(C)NC(C)(C)C1 | -10.4%
O=C(NCCN1CCOCC1)c1ccc(Cl)cc1 | 1.74% [at 35.3 µM]
COc1ccc2c(c1OC)C(=O)O[C@@H]2[C@H]1c2c(cc3c(c2OC)OCO3)CCN1C | -11.4% [at 35.3 µM]
Nc1nnc(-c2cccc(Cl)c2Cl)c(N)n1 | 2.17% [at 35.3 µM]
CC(N)C(=O)OC(C)(C)Cc1ccc(Cl)cc1 (centres undefined) | -22% [at 35.3 µM]
CN(C)c1ccc(C=O)cc1 | 1.83%
Cc1ccc(S(=O)(=O)O)c(C)c1 | -0.543%
CC1(C)S[C@@H]2[C@H](N=CN3CCCCCC3)C(=O)N2[C@H]1C(=O)O | 0.939% [at 35.3 µM]
O=C1CCCC(=O)O1 | -2.13%
C=CCCCCCCCCCCCC | 0.385%
O=C1c2cccc3c2[C@H](CCC3)CN1[C@@H]1CN2CCC1CC2 | -25.5% [at 35.3 µM]
C=COCCOCCOCCOC=C | -1.85%
CC(C)N(c1ccccc1)C(C)C | 1.23%
CC(C)CC(C)CC(C)CC(C)COC(=O)c1ccccc1C(=O)OCC(C)CC(C)CC(C)CC(C)C (centres undefined) | 4.57%
C[C@H](CCC(=O)O)[C@H]1CC[C@H]2[C@@H]3C(=O)C[C@@H]4CC(=O)CC[C@]4(C)[C@H]3CC(=O)[C@]12C | 4.98% [at 35.3 µM]
CC(C)NCC(O)COc1ccc(COCCOC(C)C)cc1 (centres undefined) | 0.196% [at 35.3 µM]
c1ccc2c(c1)ccc1c3ccccc3ccc21 | 3.71% [at 35.3 µM]
CC(=C(CCOC(=O)C(C)C)SSC(CCOC(=O)C(C)C)=C(C)N(C=O)Cc1cnc(C)nc1N)N(C=O)Cc1cnc(C)nc1N | -25% [at 35.3 µM]
Cc1[nH]cnc1-c1ccc(Cl)cc1 | 5.47% [at 35.3 µM]
CCCCCCN | -5.12%
CC(=O)CCCCn1c(=O)c2c(ncn2C)n(C)c1=O | 1.89% [at 35.3 µM]
NNc1nnc(NN)c2ccccc12 | 1.36% [at 35.3 µM]
O=C(CCN1CCN(CCO)CC1)N1c2ccccc2Sc2ccc(C(F)(F)F)cc21 | -13.6% [at 35.3 µM]
O=C(OCC(O)CO)c1ccccc1Nc1ccnc2c(C(F)(F)F)cccc12 (centres undefined) | -15.7% [at 35.3 µM]
Cc1cc2cc3c(C)cc(=O)oc3c(C)c2o1 | -2.26% [at 35.3 µM]

target: Cytochrome P450 3A4 (Homo sapiens) (UniProt P08684); experiment: Cytochrome P450 Family 3 Subfamily A Member 4 (CYP3A4) small molecule antagonists: luciferase reporter qHTS assay (AID 1671201); conditions: P450-Glo CYP3A4 enzyme, luciferin luminescence, 1 h; series mostly up to 115 µM; activity change, negative = inhibition: at the top concentration
How it was run: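 CYP3A4 activity was followed with a P450-Glo proluciferin substrate. Test compounds in DMSO were preincubated 10 min; NADPH regeneration then ran 1 h, and light output was read 20 min after detection reagent.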

Cytochrome P450 3A4 (Homo sapiens), sequence (P08684 whole entry, looked up): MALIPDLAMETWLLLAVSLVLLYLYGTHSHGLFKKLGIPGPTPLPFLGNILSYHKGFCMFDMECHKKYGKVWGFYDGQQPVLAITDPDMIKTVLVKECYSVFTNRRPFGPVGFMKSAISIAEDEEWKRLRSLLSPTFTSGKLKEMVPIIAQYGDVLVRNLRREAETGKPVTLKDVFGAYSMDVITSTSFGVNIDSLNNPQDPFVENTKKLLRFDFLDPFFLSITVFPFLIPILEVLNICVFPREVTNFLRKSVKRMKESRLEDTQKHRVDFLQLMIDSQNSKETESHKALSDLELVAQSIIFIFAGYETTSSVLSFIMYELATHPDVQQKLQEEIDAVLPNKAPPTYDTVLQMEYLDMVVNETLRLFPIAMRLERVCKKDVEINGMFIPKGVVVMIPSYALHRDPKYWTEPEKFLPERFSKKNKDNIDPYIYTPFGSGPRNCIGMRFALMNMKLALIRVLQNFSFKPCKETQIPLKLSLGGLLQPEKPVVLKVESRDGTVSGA

SMILES | activity change, negative = inhibition
CCOCCOC(=O)/C=C/c1ccc(OC)cc1 | 33.9% [at 52.9 µM]
CCCCNC1CC(C)(C)NC(C)(C)C1 | -18.7%
O=C(NCCN1CCOCC1)c1ccc(Cl)cc1 | 10.3% [at 52.9 µM]
CN(C)c1ccc(C=O)cc1 | 8.03%
Cc1ccc(S(=O)(=O)O)c(C)c1 | 34.9%
CC1(C)S[C@@H]2[C@H](N=CN3CCCCCC3)C(=O)N2[C@H]1C(=O)O | 0.548% [at 52.9 µM]
O=C1CCCC(=O)O1 | 6.93%
C=CCCCCCCCCCCCC | 3.53%
C=COCCOCCOCCOC=C | -2.2%
CC(C)N(c1ccccc1)C(C)C | 8.5%
C[C@H](CCC(=O)O)[C@H]1CC[C@H]2[C@@H]3C(=O)C[C@@H]4CC(=O)CC[C@]4(C)[C@H]3CC(=O)[C@]12C | -13.2% [at 52.9 µM]
c1ccc2c(c1)ccc1c3ccccc3ccc21 | 0.29% [at 52.9 µM]
CCCCCCN | -0.912%
CC(=O)CCCCn1c(=O)c2c(ncn2C)n(C)c1=O | 0.492% [at 52.9 µM]

From PubChem BioAssay (Tox21)
